The nature of assay [1]: A CellTox Green Cytotoxicity Assay to monitor cytotoxicity in HepG2 cells - 16 hour (AID 1224876). Further: nearly all actives have a fitted effect of over 45% in size. In a few lines: (§1)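 Cells and non-lytic dye reagent are dispensed together (600 HepG2 cells/well) and incubated 5 h before DMSO compound transfer. Kinetic fluorescence is then recorded in the same wells during 40 h at 37 C.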
Assay [2] in a line: qHTS RealTime-Glo MT Cell Viability Assay in HepG2 cells - 32 hour (AID 1224877). Further: nearly all actives have a fitted effect of over 55% in size. Further: potency means the concentration at half of the fitted maximal effect. In a few lines: (§2)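 Viability was tracked continuously by NanoLuc luminescence from prosubstrate reduced by living HepG2 cells, at successive time points over 40 h of compound exposure. Cells with reagent were preincubated 5 h at 37 °C before compound addition.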
Assay [3] in a line: A CellTox Green Cytotoxicity Assay to monitor cytotoxicity in HepG2 cells - 24 hour (AID 1224878). Further: nearly all actives have a fitted effect of over 45% in size. The essentials:
as §1

Assay [4] can be described thus: A CellTox Green Cytotoxicity Assay to monitor cytotoxicity in HepG2 cells - 40 hour (AID 1224879). Further: nearly all actives have a fitted effect of over 40% in size. Further: potency means the concentration at half of the fitted maximal effect. The essentials:
as §1

Assay [5] is described as follows: qHTS RealTime-Glo MT Cell Viability Assay in HEK293 cells - 0 hour (AID 1224880). Further: top concentration of the series differs between compounds; nearly all actives have a fitted effect of over 45% in size. In a few lines: (§3)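 Real-time viability in HEK293: signal arises when living cells convert a prosubstrate for NanoLuc in the medium, so luminescence tracks viable cell number. Compound (23 nL, DMSO) added 5 h post-seeding; kinetic reads at 0–40 h, 37 C.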
For orientation: In qHTS, concentration-response curves come from the screen itself.

Assay [6] is described as follows: A CellTox Green Cytotoxicity Assay to monitor cytotoxicity in HepG2 cells - 0 hour (AID 1224882). Further: nearly all actives have a fitted effect of over 35% in size. The essentials:
as §1

Assay [7] is described as follows: A CellTox Green Cytotoxicity Assay to monitor cytotoxicity in HepG2 cells - 32 hour (AID 1224883). Further: nearly all actives have a fitted effect of over 50% in size. Further: potency means the concentration at half of the fitted maximal effect. In a few lines:
as §1

Assay [8] can be described thus: A CellTox Green Cytotoxicity Assay to monitor cytotoxicity in HEK293 cells - 8 hour (AID 1224884). Further: nearly all actives have a fitted effect of over 35% in size. In a few lines: (§4)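 Cells (HEK293, 600/well) and dye reagent are dispensed together. After 5 h at 37 C, 23 nL compound is pinned in. Plates stay at 37 C for 40 h with fluorescence read at 0h, 8h, 16h, 24h, 32h and 40h.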
Assay [9] in a line: A CellTox Green Cytotoxicity Assay to monitor cytotoxicity in HEK293 cells - 16 hour (AID 1224888). Further: nearly all actives have a fitted effect of over 35% in size. In a few lines: as §4
Assay [10] is described as follows: qHTS RealTime-Glo MT Cell Viability Assay in HepG2 cells - 0 hour (AID 1224889). Further: nearly all actives have a fitted effect of over 50% in size. The essentials: as §2
Assay [11] is described as follows: A CellTox Green Cytotoxicity Assay to monitor cytotoxicity in HepG2 cells - 8 hour (AID 1224890). Further: nearly all actives have a fitted effect of over 45% in size. The essentials:
as §1

Assay [12] can be described thus: qHTS RealTime-Glo MT Cell Viability Assay in HepG2 cells - 8 hour (AID 1224873). Further: nearly all actives have a fitted effect of over 55% in size. In a few lines: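 Real-time viability: cells seeded at 600 per well together with NanoLuc and cell-permeant prosubstrate, compounds added after 5 h incubation. Luminescence tracked at 0, 8, 16, 24, 32 and 40 h of exposure.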
The nature of assay [13]: qHTS RealTime-Glo MT Cell Viability Assay in HEK293 cells - 40 hour (AID 1224874). Further: nearly all actives have a fitted effect of over 50% in size. Further: potency means the concentration at half of the fitted maximal effect. To be noted: RealTime-Glo luminescence; max response: stronger effect = lower value. The essentials: as §3
A short description of assay [14]: A CellTox Green Cytotoxicity Assay to monitor cytotoxicity in HEK293 cells - 24 hour (AID 1224875). The essentials:
as §4

Assay [15] can be described thus: A CellTox Green Cytotoxicity Assay to monitor cytotoxicity in HEK293 cells - 32 hour (AID 1224881). Further: nearly all actives have a fitted effect of over 40% in size. Further: potency means the concentration at half of the fitted maximal effect. The essentials: as §4
Assay [16] is described as follows: qHTS RealTime-Glo MT Cell Viability Assay in HepG2 cells - 16 hour (AID 1224885). Further: nearly all actives have a fitted effect of over 50% in size. In a few lines:
as §2

A short description of assay [17]: qHTS RealTime-Glo MT Cell Viability Assay in HEK293 cells - 8 hour (AID 1224887). The essentials: as §3
Assay [18] can be described thus: qHTS RealTime-Glo MT Cell Viability Assay in HEK293 cells - 24 hour (AID 1224886). Further: nearly all actives have a fitted effect of over 50% in size. Further: potency means the concentration at half of the fitted maximal effect. The essentials: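 Viability tracked continuously by luminescence as live cells reduce a prosubstrate for NanoLuc; HEK293 cells preincubated 5 h, compound-treated at 37 C, and read at 0, 8, 16, 24, 32 and 40 h.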

Values joined by “and” are separate entries in the source; they are usually repeats but may differ in a detail not shown here. Equal entries are not always repeated. A number with no mark means an inactive call. Records with an inconclusive call do not appear. Active and inactive are the calls of the source. The call rests on the fitted dose curve; in most records, active means well fitted curve in the direction sought with a large enough effect in the repeat runs; inconclusive means weak or mixed curves; inactive means no such curve, though single readings can be large; an effect the other way counts as inactive or inconclusive.

The text below walks through data of PubChem BioAssay (Tox21).
On the % scale 0 is the no-effect control and ±100 the full control effect.

In the case of `CN(C)c1ccc(C(c2ccccc2)c2ccc(N(C)C)cc2)cc1`, the Potency result in assay [1], in [2], in [3], in assay [4], in [5] and in assay [6] was “inactive” throughout. Moreover, the Potency result in [7], in [8], in [9], in assay [10] and in assay [11] was “inactive” each time.

For the compound `CO[C@@H]1[C@H](OC(=O)/C=C/C=C/C=C/C=C/C(=O)O)CC[C@]2(CO2)[C@H]1[C@@]1(C)O[C@@H]1CC=C(C)C`, the Potency result in assay [12], in [14], in [1], in assay [2], in [3] and in assay [4] was “inactive” throughout. The Potency entry in [5], in assay [15], in assay [6], in assay [8], in assay [16] and in assay [17] was “inactive” each time. Moreover, the Potency entry in assay [9], in [10] and in assay [11] was “inactive” in each case. For the same compound, in assay [13], the max response is 18.9%.

Regarding `CC(C)=CCC/C(C)=C/CC/C(C)=C/CO`, the Potency result in assay [12], in assay [1], in assay [2], in assay [3], in assay [5] and in assay [8] was “inactive” each time. In addition, the Potency result in [16] and in assay [10] was “inactive” each time.

`CCC(C)c1cc(C(C)(C)C)c(O)c(C(C)(C)C)c1` (configuration not stated): the Potency result in assay [12], in assay [1], in assay [2], in assay [3], in [4] and in assay [5] was “inactive” each time. Moreover, the Potency result in [6], in assay [16], in assay [18], in assay [17] and in assay [10] was “inactive” each time. The max response in [13] is 0.103%.

With `COc1ccc(C(=O)c2ccc(OC)cc2O)c(O)c1`, the figures for the Potency in assay [13], in assay [4] and in assay [18] were 24.7 µM (active), 15.6 µM (active) and 24.7 µM (active), respectively. Also, the Potency result in [1], in [2], in assay [3], in assay [5], in [6] and in assay [7] was “inactive” throughout. In addition, the Potency entry in [8], in assay [16], in assay [10] and in assay [11] was “inactive” each time.

Regarding `C=CC(=O)OCCOCCOCCOCCOC(=O)C=C`, the Potency in assay [13] was 31.1 µM (active) and 19.3 µM (active); in [2], 48.5 µM (active); in assay [4] it was 24.7 µM (active) and 13.7 µM (active); in assay [15], 54.4 µM (active); in [7], 39.1 µM (active) and 13.7 µM (active); in assay [18] it was 34.8 µM (active) and 30.6 µM (active). Further, the Potency result in [14], in assay [1], in assay [3], in assay [5], in assay [6] and in assay [8] was “inactive” each time. For the same compound, the Potency result in assay [9], in assay [10] and in assay [11] was “inactive” throughout.

Take `OCCN1CCN(CCCN2c3ccccc3C=Cc3ccccc32)CC1`: the Potency entry in assay [14], in assay [1], in assay [2], in [3], in assay [4] and in assay [5] was “inactive” each time. The Potency entry in assay [15], in assay [6], in assay [8], in [16], in assay [18] and in [9] was “inactive” in each case. Besides, the Potency entry in assay [10] and in [11] was “inactive” throughout.

As to `C#C[C@]1(O)CC[C@H]2[C@@H]3CCc4cc(OC5CCCC5)ccc4[C@H]3CC[C@@]21C`, the Potency in assay [13] is 23.9 µM (active). Besides, the Potency entry in [14], in assay [15], in [8], in assay [9] and in assay [10] was “inactive” in each case.

As for `Cc1ccc(C(C)OC(=O)C2(C)CCC(C(=O)O)C2(C)C)cc1` (configuration not stated), the Potency result in assay [12], in assay [14], in assay [1], in assay [2], in [3] and in assay [4] was “inactive” each time. In addition, the Potency result in [5], in assay [15], in assay [6], in assay [7], in [8] and in assay [16] was “inactive” in each case. Besides, the Potency entry in assay [18], in assay [9], in assay [10] and in [11] was “inactive” each time. For the same compound, the max response in [13] was 8.96%.
